Activity change, negative = inhibition data for 25 compounds are collected here from PubChem BioAssay AID1745853 (National Center for Advancing Translational Sciences (NCATS), 2022).

Assay in all cases: Primary Screen for Target Class Profiling of Small Molecule Inhibitors of Methyltransferases
Assay [1] concerns the target Catechol O-methyltransferase (Homo sapiens) (UniProt P21964). To be noted: purified enzyme, MTase-Glo SAH luminescence; activity change, negative = inhibition: at 40 µM, stronger effect = lower value; outcome: 40 uM. The essentials:
(§1)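 Each enzyme was assayed with SAM and its substrate. SAH formation detected by MTase-Glo luminescence; single-point 40 uM screen[…].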

The target in assay [2] is Glycine N-methyltransferase (Homo sapiens) (UniProt Q14749). The following applies: purified enzyme, MTase-Glo SAH luminescence; measured here: GNMT inhibition; at 40 µM; stronger effect = lower value. Put shortly:
as §1

The target in assay [3] is Guanidinoacetate N-methyltransferase (Homo sapiens) (UniProt Q14353). The following applies: purified enzyme, MTase-Glo SAH luminescence; measured here: GAMT inhibition; at 40 µM; stronger effect = lower value. Put shortly:
as §1

Assay [4] has as its target Histamine N-methyltransferase (Homo sapiens) (UniProt P50135). The following applies: purified enzyme, MTase-Glo SAH luminescence; measured here: HNMT inhibition; at 40 µM; stronger effect = lower value. Put shortly: as §1
In assay [5] the target is Nicotinamide N-methyltransferase (Homo sapiens) (UniProt P40261). To be noted: purified enzyme, MTase-Glo SAH luminescence; measured here: NNMT inhibition; at 40 µM; stronger effect = lower value. The essentials: as §1
The target in assay [6] is Phenylethanolamine N-methyltransferase (Homo sapiens) (UniProt P11086). To be noted: purified enzyme, MTase-Glo SAH luminescence; measured here: PNMT inhibition; at 40 µM; stronger effect = lower value. The essentials: as §1

About 970 (3.9%) of roughly 25,000 compounds were called active. Another 8% or so got no clear call; they are omitted. This is one part of a sample in which actives are shown more often than they occur. No rule for the calls is given here.
% is scaled to controls: 0 for no effect and ±100 for the full control effect.

Phenylethanolamine N-methyltransferase (Homo sapiens), sequence (P11086 whole entry, looked up): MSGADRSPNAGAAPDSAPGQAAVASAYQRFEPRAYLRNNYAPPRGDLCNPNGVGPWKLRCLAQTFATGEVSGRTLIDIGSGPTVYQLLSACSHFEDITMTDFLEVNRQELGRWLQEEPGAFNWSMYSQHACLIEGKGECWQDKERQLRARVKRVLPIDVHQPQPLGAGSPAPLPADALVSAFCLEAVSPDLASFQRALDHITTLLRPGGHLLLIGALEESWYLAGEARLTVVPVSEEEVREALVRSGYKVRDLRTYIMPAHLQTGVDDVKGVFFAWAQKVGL
Histamine N-methyltransferase (Homo sapiens), sequence (P50135 whole entry, looked up): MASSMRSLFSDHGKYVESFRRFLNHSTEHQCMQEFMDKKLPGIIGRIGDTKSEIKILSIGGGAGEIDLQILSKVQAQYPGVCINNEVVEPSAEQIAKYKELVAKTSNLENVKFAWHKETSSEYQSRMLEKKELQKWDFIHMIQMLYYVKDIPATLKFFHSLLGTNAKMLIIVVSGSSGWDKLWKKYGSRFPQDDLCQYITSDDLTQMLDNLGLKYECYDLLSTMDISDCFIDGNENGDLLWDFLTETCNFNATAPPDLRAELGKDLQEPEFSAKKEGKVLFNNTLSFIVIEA
Catechol O-methyltransferase (Homo sapiens), sequence (P21964 whole entry, looked up): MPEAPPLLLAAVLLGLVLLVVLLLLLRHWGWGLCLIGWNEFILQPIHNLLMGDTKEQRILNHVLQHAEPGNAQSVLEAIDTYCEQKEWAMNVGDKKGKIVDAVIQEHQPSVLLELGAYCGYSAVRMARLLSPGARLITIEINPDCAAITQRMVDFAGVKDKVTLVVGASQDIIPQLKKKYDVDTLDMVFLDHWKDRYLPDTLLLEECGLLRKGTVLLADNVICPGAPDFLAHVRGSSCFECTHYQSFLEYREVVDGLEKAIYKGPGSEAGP
Glycine N-methyltransferase (Homo sapiens), sequence (Q14749 whole entry, looked up): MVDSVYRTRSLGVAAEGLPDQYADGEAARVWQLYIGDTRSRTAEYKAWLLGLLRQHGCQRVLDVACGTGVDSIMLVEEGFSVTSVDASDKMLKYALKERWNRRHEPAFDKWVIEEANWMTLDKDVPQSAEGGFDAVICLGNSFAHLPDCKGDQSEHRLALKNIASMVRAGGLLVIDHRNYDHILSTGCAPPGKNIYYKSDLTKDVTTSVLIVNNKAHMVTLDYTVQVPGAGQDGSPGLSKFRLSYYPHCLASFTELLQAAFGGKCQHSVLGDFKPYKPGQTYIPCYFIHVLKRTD
Nicotinamide N-methyltransferase (Homo sapiens), sequence (P40261 whole entry, looked up): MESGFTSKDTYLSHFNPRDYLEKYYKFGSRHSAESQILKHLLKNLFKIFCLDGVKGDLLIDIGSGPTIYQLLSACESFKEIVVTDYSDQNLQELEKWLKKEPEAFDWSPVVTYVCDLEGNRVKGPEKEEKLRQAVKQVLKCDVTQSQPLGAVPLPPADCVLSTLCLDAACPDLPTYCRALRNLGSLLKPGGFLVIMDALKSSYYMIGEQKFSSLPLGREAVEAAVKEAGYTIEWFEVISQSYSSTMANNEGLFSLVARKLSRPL

Take `C=Cc1ccc(Cn2nc3n(CC(C)C)c(=O)c4ccc(C(=O)NC(C)CC)cc4n3c2=O)cc1` (stereo not given): the activity change, negative = inhibition in assay [1] was 2.79% (inactive); in assay [2], 4.48%; in assay [3] it was 0%; in assay [4], 10.7%; in assay [5], -0.533%; in assay [6], 5.38%.
Take `CC1CCN(S(=O)(=O)c2ccc3c(ccn3CCC(=O)N3CCN(c4ccccn4)CC3)c2)CC1`: the activity change, negative = inhibition in assay [1] is -2.75% (inactive); in assay [2], -6.24%; in assay [3] it was -4.09%; in assay [4], -2.6%; in assay [5], -7.95%; in assay [6], -2.86%.
With `CN(CCCNC(=O)CCCc1nnc2n3nc(-c4ccccc4)nc3c3ccccc3n12)Cc1ccccc1`, the activity change, negative = inhibition was -4.54% (active) in assay [1]; -16.6% in assay [2]; 1.44% in assay [3]; -57.9% in assay [4]; 0.458% in assay [5]; -4.78% in assay [6].
On to `Cc1nc2c(c(NC3CC3)n1)CCN(C(=O)CCc1cccnc1)CC2`, for which the activity change, negative = inhibition in assay [1] is -0.626% (inactive); in assay [2] it was -3.41%; in assay [3] it was -8.98%; in assay [4], -2.51%; in assay [5] it was -8.36%; in assay [6], -4.07%.
For the compound `C=C1C(=O)O[C@@H]2[C@H]1CC[C@H](C)[C@]1(CCC(=O)O1)C2(C)O` (stereo not given in full), the activity change, negative = inhibition was -16.8% (inactive) in assay [1]; 0% in assay [2]; 7.54% in assay [3]; 11.3% in assay [4]; -3.81% in assay [5]; 5.47% in assay [6].
For the compound `CC(C)CNc1ccnc(NCc2csc(-c3ccccc3)n2)n1`, the activity change, negative = inhibition in assay [1] is -4.4% (active); in assay [2], -6.48%; in assay [3], 6.91%; in assay [4], -83.3%; in assay [5], -36.8%; in assay [6], -16.1%.
With `COC(=O)CCc1cc2ccoc2c(OC)c1O[C@@H]1O[C@H](CO)[C@@H](O)[C@H](O)[C@H]1O`, the activity change, negative = inhibition in assay [1] is 2.02% (inactive); in assay [2] it was 2.54%; in assay [3] it was 4.92%; in assay [4] it was 10.2%; in assay [5] it was -6.92%; in assay [6] it was 6.11%.
As for `COc1cc(NC(=O)Nc2cccc(CNC(=O)O[C@H]3CCOC3)c2)ccc1-c1cnco1`, the activity change, negative = inhibition is -2.73% (active) in assay [1]; -16.2% in assay [2]; 1.61% in assay [3]; -89.1% in assay [4]; -22.8% in assay [5]; -6.4% in assay [6].
Consider `Cc1nc2c(c(-c3ccc(O)cc3)n1)CN(C(=O)c1ccccc1C)CCC2`, for which the activity change, negative = inhibition is -2.56% (inactive) in assay [1]; -6.74% in assay [2]; -3.52% in assay [3]; -0.862% in assay [4]; -11.6% in assay [5]; -8.96% in assay [6].
Take `COCCOc1cc(=O)n2c(c1C(=O)NCc1ccccc1)CCOCC2`: the activity change, negative = inhibition in assay [1] is -1.21% (inactive); in assay [2] it was 1.04%; in assay [3], -0.934%; in assay [4], 1.39%; in assay [5] it was -1.22%; in assay [6], 1.39%.
For the compound `Oc1cc2c(cc1O)CN(C(=S)NCCc1ccc(Cl)cc1)CCC2`, the activity change, negative = inhibition was 143% (active) in assay [1]; -83% in assay [2]; 4.04% in assay [3]; -4.18% in assay [4]; -9.24% in assay [5]; 0.975% in assay [6].
For the compound `CCC(CC)C(=O)NC[C@H]1O[C@@H](CC(=O)N2CCC(C)CC2)[C@H](O)[C@@H]1O`, the activity change, negative = inhibition in assay [1] was 0.159% (inactive); in assay [2], -5.41%; in assay [3] it was -3.2%; in assay [4], 0.02%; in assay [5], -4.29%; in assay [6] it was -0.431%.
As to `Cc1nonc1OCCn1ccnc1-c1cn(C2CCNCC2)nn1`, the activity change, negative = inhibition was 0.411% (inactive) in assay [1]; -2.5% in assay [2]; -0.534% in assay [3]; -2.48% in assay [4]; -2.16% in assay [5]; -1.03% in assay [6].
For the compound `COC(=O)c1ncn2c1C(=O)N(Cc1cc(OC)ccc1OC)C(C)(C(=O)NCc1ccccc1)C2` (stereo not given), the activity change, negative = inhibition is -9.56% (inactive) in assay [1]; -4.3% in assay [2]; 3.99% in assay [3]; -2.02% in assay [4]; -4.11% in assay [5]; -4.82% in assay [6].
Regarding `CC1=C(C(=O)O)/C(=C/CO[C@@H]2O[C@H](COC(=O)/C=C/c3ccc(O)cc3)[C@@H](O)[C@H](O)[C@H]2O)C(O)C1` (stereo not given in full), the activity change, negative = inhibition is -20.2% (inactive) in assay [1]; 4.68% in assay [2]; 4.63% in assay [3]; 9.32% in assay [4]; -5.67% in assay [5]; 0.561% in assay [6].
Consider `CCOC(=O)c1cc2n(n1)CC(C)(C(=O)NC1CCCC1)N(c1ccc(C)c(C)c1)C2=O` (stereo not given), for which the activity change, negative = inhibition in assay [1] was 1.75% (inactive); in assay [2] it was 4.07%; in assay [3], 4.83%; in assay [4] it was 3.71%; in assay [5] it was 1.82%; in assay [6], 2.03%.
For `CN(CC(=O)N1CCC2(CCNCC2)CC1)Cc1cccnc1`, the activity change, negative = inhibition was -5.94% (inactive) in assay [1]; -3.63% in assay [2]; -4.3% in assay [3]; -5.87% in assay [4]; -4.19% in assay [5]; -3.85% in assay [6].
In the case of `CCOc1ccccc1CN1CCC(Cc2nc(-c3cccnc3)n[nH]2)C1` (stereo not given), the activity change, negative = inhibition in assay [1] is -5.67% (active); in assay [2], -4.21%; in assay [3], -1.54%; in assay [4] it was -56.9%; in assay [5], -49.4%; in assay [6] it was -12.9%.
For the compound `COc1ccc(CN2C(=O)c3cc4sccc4n3CC2(C)C(=O)NC2CCCCC2)cc1` (stereo not given), the activity change, negative = inhibition was -1.71% (inactive) in assay [1]; -4.01% in assay [2]; 4.64% in assay [3]; 0.743% in assay [4]; 0.231% in assay [5]; -2.93% in assay [6].
With `O=C(Cn1nc2n(Cc3ccc(F)cc3)c(=O)c3ccccc3n2c1=O)c1cccc(Cl)c1`, the activity change, negative = inhibition in assay [1] was 5.66% (inactive); in assay [2] it was 4.51%; in assay [3], 0%; in assay [4] it was 7.94%; in assay [5], -8.66%; in assay [6], 4.49%.
Regarding `CC(=O)c1cnc2ccc(-c3cc(Cl)c(O)c(Cl)c3)nc2c1NC1CCC(CN(C)C)CC1` (stereo not given), the activity change, negative = inhibition in assay [1] is 2.27% (active); in assay [2] it was -9.49%; in assay [3] it was 1.31%; in assay [4], -75.4%; in assay [5], -14.2%; in assay [6], 0.349%.
Consider `CC(C)c1nccn1CCCNc1nc(-c2ccncc2)nc2c1cnn2C`, for which the activity change, negative = inhibition in assay [1] is -44.5% (active); in assay [2], -59.1%; in assay [3], -50.1%; in assay [4] it was -86%; in assay [5] it was -53%; in assay [6] it was -25.5%.
Regarding `COc1ccccc1CNC(=O)c1nn(CC2CC2)c2c1CNCC2`, the activity change, negative = inhibition was -8.87% (inactive) in assay [1]; -6.08% in assay [2]; -7.04% in assay [3]; -9.87% in assay [4]; -14.1% in assay [5]; -12.2% in assay [6].
Turning to `COC(=O)c1ncn2c1C(=O)N(Cc1ccc(OC)cc1)C(C)(C(=O)NCc1ccccc1)C2` (stereo not given), the activity change, negative = inhibition in assay [1] is -12.8% (inactive); in assay [2] it was -10.1%; in assay [3], -0.727%; in assay [4] it was -7.43%; in assay [5], -6.98%; in assay [6], -9.09%.
For the compound `CCc1ccc(NS(=O)(=O)c2cc3c(cc2C)n(C)c(=O)n3C)cc1`, the activity change, negative = inhibition in assay [1] was 6.7% (inactive); in assay [2], 2.79%; in assay [3] it was 0%; in assay [4], 1.74%; in assay [5] it was -13.9%; in assay [6] it was -1.81%.
